Source: PubChem BioAssay (EPA / NIEHS)
Activity calls are given as the source filed them. The calls were made as follows: active = hit-call score of the fitted dose curve at least 0.9, where 1 is the maximum; inactive = score below 0.9.

Key:
Conditions in all cases: mRNA level, 48 h; actives raise or lower the signal
MYC, MYC (gene 4609) = assay: LTEA_HepaRG_MYC: Life Technologies and Expression Analysis (LTEA) Assay for MYC using HepaRG (AID 2283518)
How it was run: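 HepaRG, ~100,000 cells/well, collagen I; 48 h plating; serum-free induction medium; 48 h dosing, duplicate, 100 uM top, half-log, 0.5% DMSO; total RNA → qRT-PCR MYC; gain/loss fit vs DMSO.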

[1] = read-out: matrix metalloproteinase-3 (MMP3), MMP3 (gene 4314); assay: LTEA_HepaRG_MMP3: Life Technologies and Expression Analysis (LTEA) Assay for matrix metalloproteinase-3 (MMP3) using HepaRG (AID 2283519)
How it was run: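 qRT-PCR read-out of MMP3 mRNA (normalised to three housekeeping genes) in HepaRG liver cells after 48 h chemical exposure; 8-point half-log series, top 100 uM, 0.5% DMSO vehicle. Bidirectional curve fitting against DMSO baseline.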

[2] = read-out: Paternally Expressed 10 (PEG10), PEG10 (gene 23089); assay: LTEA_HepaRG_PEG10: Life Technologies and Expression Analysis (LTEA) Assay for Paternally Expressed 10 (PEG10) using HepaRG (AID 2283520);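 as to AC50: differentiated HepaRG human liver cells in serum-free induction medium with 0.5% DMSO; PEG10 transcript by qRT-PCR normalised to ACTB GAPDH and POLR2A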
How it was run: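 PEG10 transcript measured by Fluidigm qRT-PCR, normalized to three housekeeping genes, in HepaRG cells treated 48 h (highest 100 uM, half-log steps, 0.5% DMSO vehicle). Cells plated 48 h before switching to serum-free induction medium.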

[3] = read-out: Nuclear factor NF-kappa-B p105 subunit (Homo sapiens) (UniProt P19838); assay: LTEA_HepaRG_NFKB1: Life Technologies and Expression Analysis (LTEA) Assay for Nuclear Factor Kappa B Subunit 1 (NFKB1) using HepaRG (AID 2283521)
How it was run: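 NFKB1 transcript was measured by TaqMan qRT-PCR on Fluidigm arrays, normalised to three housekeeping genes and fitted in both directions against 0.5% DMSO. HepaRG cells were dosed in duplicate for 48 h in serum-free induction medium, eight half-log steps from 100 uM.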

[4] = read-out: Protein phosphatase 2A (PPP2R4), PTPA (gene 5524); assay: LTEA_HepaRG_PPP2R4: Life Technologies and Expression Analysis (LTEA) Assay for Protein phosphatase 2A (PPP2R4) using HepaRG (AID 2283522)
How it was run: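 Expression was quantified by Fluidigm qRT-PCR normalised to three housekeeping genes after 48 h treatment. Human HepaRG cells received an 8-point series from 100 µM downward by half-logs, in duplicate with 0.5% DMSO vehicle and 1 mM phenobarbital as induction control.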

[5] = read-out: Phosphatase and tensin (PTEN), PTEN (gene 5728); assay: LTEA_HepaRG_PTEN: Life Technologies and Expression Analysis (LTEA) Assay for Phosphatase and tensin (PTEN) using HepaRG (AID 2283523)
How it was run: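 HepaRG, 48 h exposure, 8-pt half-log series from 100 uM top, 0.5% DMSO vehicle, duplicates. Readout: Fluidigm qRT-PCR of PTEN transcript; housekeeping normalization (ACTB, GAPDH, POLR2A). Gain or loss fitted relative to DMSO baseline.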

[6] = read-out: Pyruvate Dehydrogenase Kinase 4 (PDK4), PDK4 (gene 5166); assay: LTEA_HepaRG_PDK4: Life Technologies and Expression Analysis (LTEA) Assay for Pyruvate Dehydrogenase Kinase 4 (PDK4) using HepaRG (AID 2283525)
How it was run: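 HepaRG (human liver line), 48 h chemical exposure, 8-pt half-log CRC top 100 uM, 0.5% DMSO vehicle, duplicates. Readout: TaqMan qRT-PCR of PDK4 mRNA, housekeeping-normalized; gain/loss fit relative to DMSO baseline.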

[7] = read-out: NAD(P)H dehydrogenase [quinone] 1 (NQO1), NQO1 (gene 1728); assay: LTEA_HepaRG_NQO1: Life Technologies and Expression Analysis (LTEA) Assay for NAD(P)H dehydrogenase [quinone] 1 (NQO1) using HepaRG (AID 2283526)
How it was run: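 NQO1 transcript induction or loss measured by TaqMan qRT-PCR, referenced to three housekeeping genes and fitted bidirectionally against 0.5% DMSO. HepaRG cultures exposed 48 h, duplicate, eight-point half-log series, top 100 uM.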

[8] = read-out: Nuclear factor erythroid 2-related factor 2 (Homo sapiens) (UniProt Q16236); assay: LTEA_HepaRG_NFE2L2: Life Technologies and Expression Analysis (LTEA) Assay for Nuclear factor erythroid 2-related factor 2 (NFE2L2) Transcription Factor using HepaRG (AID 2283527)
How it was run: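 HepaRG, 48 h dosing, 8-pt half-log series from 100 uM in 0.5% DMSO, duplicates. Read-out: NFE2L2 mRNA by qRT-PCR (ACTB/GAPDH/POLR2A normalization). Bidirectional curve fit vs DMSO baseline.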

[9] = read-out: Signal transducer and activator of transcription 3 (Homo sapiens) (UniProt P40763); assay: LTEA_HepaRG_STAT3: Life Technologies and Expression Analysis (LTEA) Assay for Signal transducer and activator of transcription (STAT3) using HepaRG (AID 2283529)
How it was run: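 HepaRG, 48 h exposure, 8-pt half-log series (top 100 uM), 0.5% DMSO vehicle, duplicates. Readout: STAT3 transcript by Fluidigm qRT-PCR, housekeeping-normalized; bidirectional fit vs DMSO baseline.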

[10] = read-out: solute carrier (SLCO1B1), SLCO1B1 (gene 10599); assay: LTEA_HepaRG_SLCO1B1: Life Technologies and Expression Analysis (LTEA) Assay for solute carrier (SLCO1B1) using HepaRG (AID 2283530)
How it was run: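 HepaRG, serum-free induction medium, 48 h dosing, 8-pt half-log from 100 uM, 0.5% DMSO vehicle, duplicates. Readout: SLCO1B1 mRNA, qRT-PCR, ACTB/GAPDH/POLR2A normalization; up or down fit vs DMSO.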

[11] = read-out: sulfotransferase 2A1 (SULT2A1), SULT2A1 (gene 6822); assay: LTEA_HepaRG_SULT2A1: Life Technologies and Expression Analysis (LTEA) Assay for sulfotransferase 2A1 (SULT2A1) using HepaRG (AID 2283531)
How it was run: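 Transcript levels of SULT2A1, quantified by qRT-PCR and normalized to three housekeeping genes, serve as the readout. Human HepaRG cultures receive test chemicals for 48 h at up to 100 uM in half-log steps, with 0.5% DMSO vehicle.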

[12] = read-out: Transforming Growth Factor (TGFA), TGFA (gene 7039); assay: LTEA_HepaRG_TGFA: Life Technologies and Expression Analysis (LTEA) Assay for Transforming Growth Factor (TGFA) using HepaRG (AID 2283532)
How it was run: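 qRT-PCR read-out of TGFA transcript, normalized to three housekeeping genes, fitted bidirectionally against 0.5% DMSO baseline. Human HepaRG cultures received chemicals for 48 h at eight half-log concentrations, top 100 uM.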

[13] = read-out: Transforming Growth Factor (TGFB1), TGFB1 (gene 7040); assay: LTEA_HepaRG_TGFB1: Life Technologies and Expression Analysis (LTEA) Assay for Transforming Growth Factor (TGFB1) Transporter using HepaRG (AID 2283533)
How it was run: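 HepaRG, 48 h post-plating, switched to serum-free induction medium; chemicals 100 uM top, half-log, 8 pts, 0.5% DMSO, dup; 48 h exposure; RNA → Fluidigm TaqMan qRT-PCR; norm ACTB/GAPDH/POLR2A; bidirectional fit vs DMSO.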

TIMP1, TIMP1 (gene 7076) = assay: LTEA_HepaRG_TIMP1: Life Technologies and Expression Analysis (LTEA) Assay for TIMP1 using HepaRG (AID 2283534)
How it was run: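 Readout is TIMP1 mRNA level measured by qRT-PCR and normalized to three housekeeping genes. Human HepaRG cells were treated for 48 h in duplicate at eight concentrations up to 100 uM (0.5% DMSO); gain or loss fitted against DMSO.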

[14] = read-out: Tumor necrosis factor receptor 1 (TNFRSF1A), TNFRSF1A (gene 7132); assay: LTEA_HepaRG_TNFRSF1A: Life Technologies and Expression Analysis (LTEA) Assay for Tumor necrosis factor receptor 1 (TNFRSF1A) using HepaRG (AID 2283535)
How it was run: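 Read-out is TNFRSF1A transcript level by TaqMan qRT-PCR, normalized to three housekeeping genes, scored as gain or loss of signal versus 0.5% DMSO. Human HepaRG cells received test chemicals for 48 h at up to 100 uM (half-log series).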

[15] = read-out: Thyroid Hormone Responsive (THRSP), THRSP (gene 7069); assay: LTEA_HepaRG_THRSP: Life Technologies and Expression Analysis (LTEA) Assay for Thyroid Hormone Responsive (THRSP) using HepaRG (AID 2283536)
How it was run: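 qRT-PCR read-out (Fluidigm TaqMan), housekeeping-normalized (ACTB/GAPDH/POLR2A). HepaRG, 48 h chemical exposure, 8-pt half-log series from 100 uM in 0.5% DMSO, duplicates. Bidirectional curve fit vs 0.5% DMSO baseline.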

[16] = read-out: Cellular tumor antigen p53 (Homo sapiens) (UniProt P04637); assay: LTEA_HepaRG_TP53: Life Technologies and Expression Analysis (LTEA) Assay for Tumor Protein P53 (TP53) using HepaRG (AID 2283537)
How it was run: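 TP53 transcript measured by qRT-PCR, normalized to three housekeeping genes, after 48 h treatment of human HepaRG cultures with chemicals from 100 uM downward in half-log steps (0.5% DMSO vehicle, serum-free induction medium). Up- or down-regulation fitted against DMSO.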

[17] = read-out: solute carrier (SLC22A1), SLC22A1 (gene 6580); assay: LTEA_HepaRG_SLC22A1: Life Technologies and Expression Analysis (LTEA) Assay for solute carrier (SLC22A1) using HepaRG (AID 2283524);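 as to AC50: differentiated human HepaRG liver cells in serum-free induction medium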
How it was run: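 qRT-PCR readout (TaqMan, Fluidigm arrays) of SLC22A1 transcript, normalized to three housekeeping genes; bidirectional curve fit relative to 0.5% DMSO vehicle. Differentiated human HepaRG cells, 48 h chemical exposure, top concentration 100 uM, half-log steps, eight points.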

[18] = read-out: succinate dehydrogenase complex iron sulfur subunit B (SDHB), SDHB (gene 6390); assay: LTEA_HepaRG_SDHB: Life Technologies and Expression Analysis (LTEA) Assay for succinate dehydrogenase complex iron sulfur subunit B (SDHB) using HepaRG (AID 2283528)
How it was run: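 SDHB transcript level read by TaqMan qRT-PCR, housekeeping-normalised (ACTB, GAPDH, POLR2A), after 48 h chemical treatment of plated HepaRG cells; eight concentrations top 100 uM, half-log steps, 0.5% DMSO, duplicates; fitted both directions against DMSO.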

Measured: AC50

Signal transducer and activator of transcription 3 (Homo sapiens), sequence (P40763 whole entry, looked up): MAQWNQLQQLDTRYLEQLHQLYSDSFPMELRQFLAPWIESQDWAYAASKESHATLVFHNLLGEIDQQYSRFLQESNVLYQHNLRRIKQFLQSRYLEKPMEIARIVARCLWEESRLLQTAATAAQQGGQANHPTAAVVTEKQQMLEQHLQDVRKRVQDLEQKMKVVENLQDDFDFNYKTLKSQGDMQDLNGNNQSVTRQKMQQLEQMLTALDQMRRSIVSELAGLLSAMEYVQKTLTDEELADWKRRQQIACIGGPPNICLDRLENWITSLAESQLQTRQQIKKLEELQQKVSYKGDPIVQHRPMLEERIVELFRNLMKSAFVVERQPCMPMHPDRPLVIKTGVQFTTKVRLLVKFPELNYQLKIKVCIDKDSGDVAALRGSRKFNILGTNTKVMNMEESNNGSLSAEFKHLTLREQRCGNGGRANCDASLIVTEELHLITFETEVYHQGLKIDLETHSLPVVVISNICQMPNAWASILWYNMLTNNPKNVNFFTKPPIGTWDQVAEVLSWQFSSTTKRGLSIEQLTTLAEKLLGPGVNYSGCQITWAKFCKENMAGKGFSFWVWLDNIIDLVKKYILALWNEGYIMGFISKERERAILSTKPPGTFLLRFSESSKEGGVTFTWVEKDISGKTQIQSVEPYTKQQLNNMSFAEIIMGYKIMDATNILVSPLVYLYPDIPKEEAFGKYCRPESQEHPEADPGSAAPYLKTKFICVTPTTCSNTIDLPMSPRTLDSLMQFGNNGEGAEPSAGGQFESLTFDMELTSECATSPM
Cellular tumor antigen p53 (Homo sapiens), sequence (P04637 whole entry, looked up): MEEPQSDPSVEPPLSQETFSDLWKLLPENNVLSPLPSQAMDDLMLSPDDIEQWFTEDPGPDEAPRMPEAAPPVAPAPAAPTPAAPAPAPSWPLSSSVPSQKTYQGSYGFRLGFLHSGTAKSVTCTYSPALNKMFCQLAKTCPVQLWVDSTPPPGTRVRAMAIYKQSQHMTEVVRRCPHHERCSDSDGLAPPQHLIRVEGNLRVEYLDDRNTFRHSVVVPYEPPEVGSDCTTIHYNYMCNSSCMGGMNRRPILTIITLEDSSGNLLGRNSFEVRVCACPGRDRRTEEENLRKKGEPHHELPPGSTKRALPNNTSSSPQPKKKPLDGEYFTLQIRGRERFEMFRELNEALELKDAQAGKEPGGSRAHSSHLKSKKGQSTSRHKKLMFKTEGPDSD
Nuclear factor NF-kappa-B p105 subunit (Homo sapiens), sequence (P19838 whole entry, looked up): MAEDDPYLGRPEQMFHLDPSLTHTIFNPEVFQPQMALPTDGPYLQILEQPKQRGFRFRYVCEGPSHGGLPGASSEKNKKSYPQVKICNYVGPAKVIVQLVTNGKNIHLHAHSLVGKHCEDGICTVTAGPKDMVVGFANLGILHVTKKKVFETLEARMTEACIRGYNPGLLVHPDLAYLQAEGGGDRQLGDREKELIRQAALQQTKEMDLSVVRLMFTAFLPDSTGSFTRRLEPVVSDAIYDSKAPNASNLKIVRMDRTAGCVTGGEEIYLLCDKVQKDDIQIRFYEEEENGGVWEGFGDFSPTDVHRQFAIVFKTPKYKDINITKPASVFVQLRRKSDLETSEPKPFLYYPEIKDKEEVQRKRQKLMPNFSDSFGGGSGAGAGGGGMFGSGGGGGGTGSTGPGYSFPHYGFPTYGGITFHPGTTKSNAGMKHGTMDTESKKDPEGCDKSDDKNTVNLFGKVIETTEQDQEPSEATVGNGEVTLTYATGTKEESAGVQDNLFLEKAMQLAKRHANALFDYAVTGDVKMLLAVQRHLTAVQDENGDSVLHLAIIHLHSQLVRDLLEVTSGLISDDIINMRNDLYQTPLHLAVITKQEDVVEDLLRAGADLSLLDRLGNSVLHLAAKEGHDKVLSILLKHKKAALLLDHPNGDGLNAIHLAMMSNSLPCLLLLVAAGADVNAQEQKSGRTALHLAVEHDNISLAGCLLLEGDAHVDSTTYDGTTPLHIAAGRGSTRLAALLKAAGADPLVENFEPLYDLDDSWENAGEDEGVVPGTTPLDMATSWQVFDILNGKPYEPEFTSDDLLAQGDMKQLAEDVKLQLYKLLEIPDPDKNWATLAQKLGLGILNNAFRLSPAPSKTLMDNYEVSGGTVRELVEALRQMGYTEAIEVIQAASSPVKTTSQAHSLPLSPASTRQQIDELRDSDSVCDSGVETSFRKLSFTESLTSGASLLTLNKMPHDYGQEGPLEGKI
Nuclear factor erythroid 2-related factor 2 (Homo sapiens), sequence (Q16236 whole entry, looked up): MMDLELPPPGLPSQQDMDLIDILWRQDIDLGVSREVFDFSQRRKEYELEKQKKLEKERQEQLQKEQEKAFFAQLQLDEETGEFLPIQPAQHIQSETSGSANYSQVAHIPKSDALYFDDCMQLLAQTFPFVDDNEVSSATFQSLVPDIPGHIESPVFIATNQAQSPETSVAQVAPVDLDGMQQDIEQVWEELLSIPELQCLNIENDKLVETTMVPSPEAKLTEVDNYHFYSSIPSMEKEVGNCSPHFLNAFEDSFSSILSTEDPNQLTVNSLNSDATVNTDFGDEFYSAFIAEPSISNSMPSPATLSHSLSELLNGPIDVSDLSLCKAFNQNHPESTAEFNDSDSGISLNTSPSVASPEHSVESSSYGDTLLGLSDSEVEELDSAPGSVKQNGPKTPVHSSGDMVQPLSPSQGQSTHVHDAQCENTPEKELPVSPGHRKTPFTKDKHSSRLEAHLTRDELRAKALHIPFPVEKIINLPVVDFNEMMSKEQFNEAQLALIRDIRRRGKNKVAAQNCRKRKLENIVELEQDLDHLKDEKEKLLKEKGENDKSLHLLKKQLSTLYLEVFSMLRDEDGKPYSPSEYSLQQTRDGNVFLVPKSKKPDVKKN

O=C(c1ccccc1)C1CCCCC1
inactive: MYC, MYC (gene 4609) | [1] | [2] | [3] | [4] | [5] | [6] | [7] | [8] | [9] | [10] | [11] | [12] | [13] | TIMP1, TIMP1 (gene 7076) | [14] | [15] | [16]

CC(C)CCCCCCc1ccc(O)cc1
inactive: MYC, MYC (gene 4609) | [1] | [2] | [3] | [4] | [5] | [6] | [7] | [8] | [9] | [10] | [11] | [12] | [13] | TIMP1, TIMP1 (gene 7076) | [14] | [15] | [16]

CCCCOC(=O)C(C)Oc1ccc(Oc2ccc(C(F)(F)F)cn2)cc1 (stereo not given)
inactive: MYC, MYC (gene 4609) | [1] | [2] | [3] | [4] | [5] | [17] | [6] | [7] | [8] | [9] | [10] | [11] | [12] | [13] | TIMP1, TIMP1 (gene 7076) | [14] | [15] | [16]

C[C@]12CC[C@@H]3c4ccc(O)cc4C[C@@H](CCCCCCCCCS(=O)CCCC(F)(F)C(F)(F)F)[C@H]3[C@@H]1CC[C@@H]2O (stereo not given in full)
inactive: [5] | [8] | [9] | TIMP1, TIMP1 (gene 7076)
active: MYC, MYC (gene 4609) 0.0578 µM | [1] 0.084 µM | [2] 5.19 µM | [3] 0.0508 µM | [4] 0.0315 µM | [17] 14.5 µM | [6] 12.7 µM | [7] 0.0555 µM | [10] 25 µM | [11] 24.9 µM | [12] 0.0998 µM | [13] 0.121 µM | [14] 0.0802 µM | [15] 13.7 µM | [16] 0.0628 µM

O=C(O)C1(C(=O)Nc2ccc(Cl)cc2Cl)CC1
inactive: MYC, MYC (gene 4609) | [5] | [7] | [8] | [9] | [12] | [13] | TIMP1, TIMP1 (gene 7076) | [14] | [16]
active: [1] 50 µM | [2] 39.8 µM | [3] 22.9 µM | [4] 61.9 µM | [6] 7.18 µM | [18] 78.4 µM | [10] 77.1 µM | [11] 87.4 µM | [15] 78 µM

CCCCOCCOCCOCc1cc2c(cc1CCC)OCO2
inactive: MYC, MYC (gene 4609) | [1] | [2] | [3] | [4] | [5] | [7] | [9] | [12] | [13] | TIMP1, TIMP1 (gene 7076) | [14]
active: [6] 17.8 µM | [8] 9.6 µM | [10] 8.47 µM | [11] 6.8 µM | [15] 10.7 µM
